Results published in PubChem BioAssay AID1159580 (chemical genetic matrix, 2015).
Among all 5,500 compounds or so, about 2,000 (36%) were called active. About 18% were inconclusive and are not listed. The list shows a part of the results. Values without a mark were called inactive. No stated cut-off is given here; in the data, active means normalized growth mostly below about 0.91 (no sharp cut-off); inconclusive means no clear call, values can overlap the other calls; inactive means mostly above about 0.92.

Experiment: chemical genetic growth profiling, strain panel (AID 1159580);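 further: tested at 20 µM; growth read once vehicle control cultures reached saturation at 30 °C; 1 = growth at the plate median or of vehicle wells; lower values mean less growth of the strain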
Settings: growth OD

Work on `C[C@]12CCC3c4ccc(O)cc4CCC3C1CC[C@@H]2O` (stereo not given in full) yielded a normalized growth (S. cerevisiae deletion strains, locus YJR066W, strain TOR1, active compounds read low) of 0.902, a normalized growth (S. cerevisiae deletion strains, locus YJR075W, strain HOC1, active compounds read low) of 1.02 and a normalized growth (S. cerevisiae deletion strains, locus YKL009W, strain mrt4, active compounds read low) of 0.892. It also gave a normalized growth (S. cerevisiae deletion strains, locus YKL068W, active compounds read low) of 1.02, a normalized growth (S. cerevisiae deletion strains, locus YKL085W, strain MDH1 (second series), active compounds read low) of 1.04 and a normalized growth (S. cerevisiae deletion strains, locus YKL085W, strain MDH1, active compounds read low) of 1.04. The normalized growth (S. cerevisiae deletion strains, locus YKL160W, strain elf1, active compounds read low) was 0.988, the normalized growth (S. cerevisiae deletion strains, locus YKL190W, strain CNB1, active compounds read low) was 1.03 and the normalized growth (S. cerevisiae deletion strains, locus YKR001C, strain vps1, active compounds read low) was 0.915. The normalized growth (S. cerevisiae deletion strains, locus YKR026C, strain gcn3, active compounds read low) was 1.03, the normalized growth (S. cerevisiae deletion strains, locus YKR091W, strain srl3, active compounds read low) was 1.02 and the normalized growth (S. cerevisiae deletion strains, locus YLL001W, strain dnm1, active compounds read low) was 1.02. It also gave a normalized growth (S. cerevisiae deletion strains, locus YLL026W, active compounds read low) of 0.982, a normalized growth (S. cerevisiae deletion strains, locus YLL041C, strain sdh2, active compounds read low) of 1.02 and a normalized growth (S. cerevisiae deletion strains, locus YLR027C, strain aat2, active compounds read low) of 0.973. For the same compound, the normalized growth (S. cerevisiae deletion strains, locus YLR039C, strain RIC1, active compounds read low) was 0.866, the normalized growth (S. cerevisiae deletion strains, locus YLR058C, strain SHM2, active compounds read low) was 1 and the normalized growth (S. cerevisiae deletion strains, locus YLR102C, strain apc9, active compounds read low) was 1.01. The normalized growth (S. cerevisiae deletion strains, locus YLR113W, strain HOG1, active compounds read low) was 0.983, the normalized growth (S. cerevisiae deletion strains, locus YLR221C, strain rsa3, active compounds read low) was 0.977 and the normalized growth (S. cerevisiae deletion strains, locus YLR258W, strain gsy2, active compounds read low) was 0.96. The normalized growth (S. cerevisiae deletion strains, locus YLR262C, strain YPT6 (second series), active compounds read low) was 0.738 (active), the normalized growth (S. cerevisiae deletion strains, locus YLR262C, strain YPT6, active compounds read low) was 0.819 and the normalized growth (S. cerevisiae deletion strains, locus YLR268W, strain sec22, active compounds read low) was 0.936. It also gave a normalized growth (S. cerevisiae deletion strains, locus YLR320W, strain mms22, active compounds read low) of 0.892, a normalized growth (S. cerevisiae deletion strains, locus YLR330W, strain CHS5, active compounds read low) of 1 and a normalized growth (S. cerevisiae deletion strains, locus YLR342W, strain FKS1 (second series), active compounds read low) of 0.868. For the same compound, the normalized growth (S. cerevisiae deletion strains, locus YLR342W, strain FKS1, active compounds read low) was 1, the normalized growth (S. cerevisiae deletion strains, locus YLR357W, strain rsc2, active compounds read low) was 1.03 and the normalized growth (S. cerevisiae deletion strains, locus YLR370C, strain arc18, active compounds read low) was 1. For the same compound, the normalized growth (S. cerevisiae deletion strains, locus YLR371W, strain rom2, active compounds read low) was 1.02, the normalized growth (S. cerevisiae deletion strains, locus YLR384C, strain iki3, active compounds read low) was 1.02 and the normalized growth (S. cerevisiae deletion strains, locus YLR418C, strain cdc73, active compounds read low) was 0.896. It also gave a normalized growth (S. cerevisiae deletion strains, locus YML016C, strain PPZ1, active compounds read low) of 1.01, a normalized growth (S. cerevisiae deletion strains, locus YML032C, strain rad52, active compounds read low) of 0.977 and a normalized growth (S. cerevisiae deletion strains, locus YML120C, strain ndi1, active compounds read low) of 0.996. It also gave a normalized growth (S. cerevisiae deletion strains, locus YML124C, strain tub3, active compounds read low) of 1.01, a normalized growth (S. cerevisiae deletion strains, locus YMR058W, strain fet3, active compounds read low) of 0.917 and a normalized growth (S. cerevisiae deletion strains, locus YMR078C, strain ctf18, active compounds read low) of 0.985. For the same compound, the normalized growth (S. cerevisiae deletion strains, locus YMR125W, strain sto1, active compounds read low) was 1.1, the normalized growth (S. cerevisiae deletion strains, locus YMR129W, active compounds read low) was 1.02 and the normalized growth (S. cerevisiae deletion strains, locus YMR205C, strain PFK2, active compounds read low) was 1.01. For the same compound, the normalized growth (S. cerevisiae deletion strains, locus YMR223W, strain ubp8, active compounds read low) was 0.974, the normalized growth (S. cerevisiae deletion strains, locus YMR231W, strain pep5, active compounds read low) was 1.01 and the normalized growth (S. cerevisiae deletion strains, locus YMR263W, strain SAP30, active compounds read low) was 0.98. The normalized growth (S. cerevisiae deletion strains, locus YMR307W, strain GAS1, active compounds read low) was 0.929, the normalized growth (S. cerevisiae deletion strains, locus YNL067W, strain RPL9B, active compounds read low) was 0.978 and the normalized growth (S. cerevisiae deletion strains, locus YNL071W, strain lat1, active compounds read low) was 0.958. The normalized growth (S. cerevisiae deletion strains, locus YNL153C, strain GIM3, active compounds read low) was 0.955, the normalized growth (S. cerevisiae deletion strains, locus YNL183C, strain NPR1, active compounds read low) was 0.912 and the normalized growth (S. cerevisiae deletion strains, locus YNL209W, strain ssb2, active compounds read low) was 1.01. The normalized growth (S. cerevisiae deletion strains, locus YNL233W, strain BNI4, active compounds read low) was 0.997, the normalized growth (S. cerevisiae deletion strains, locus YNL248C, strain rpa49, active compounds read low) was 0.993 and the normalized growth (S. cerevisiae deletion strains, locus YNL250W, strain rad50, active compounds read low) was 0.955. For the same compound, the normalized growth (S. cerevisiae deletion strains, locus YNL271C, strain bni1, active compounds read low) was 0.977, the normalized growth (S. cerevisiae deletion strains, locus YNL298W, strain CLA4, active compounds read low) was 0.897 (active) and the normalized growth (S. cerevisiae deletion strains, locus YNL307C, strain MCK1, active compounds read low) was 0.987. The normalized growth (S. cerevisiae deletion strains, locus YNL322C, strain KRE1 (second series), active compounds read low) was 1.03, the normalized growth (S. cerevisiae deletion strains, locus YNR049C, strain mso1, active compounds read low) was 1.02 and the normalized growth (S. cerevisiae deletion strains, locus YNR052C, strain pop2, active compounds read low) was 0.928. For the same compound, the normalized growth (S. cerevisiae deletion strains, locus YOL006C, strain TOP1, active compounds read low) was 0.744, the normalized growth (S. cerevisiae deletion strains, locus YOL012C, strain htz1) was 1.8 and the normalized growth (S. cerevisiae deletion strains, locus YOL147C, strain pex11, active compounds read low) was 1. The normalized growth (S. cerevisiae deletion strains, locus YOR001W, strain rrp6, active compounds read low) was 0.948, the normalized growth (S. cerevisiae deletion strains, locus YOR061W, strain CKA2, active compounds read low) was 0.984 and the normalized growth (S. cerevisiae deletion strains, locus YOR069W, strain VPS5, active compounds read low) was 1. It also gave a normalized growth (S. cerevisiae deletion strains, locus YOR070C, strain gyp1, active compounds read low) of 0.974, a normalized growth (S. cerevisiae deletion strains, locus YOR080W, strain dia2, active compounds read low) of 0.996 and a normalized growth (S. cerevisiae deletion strains, locus YOR083W, strain WHI5, active compounds read low) of 0.96. The normalized growth (S. cerevisiae deletion strains, locus YOR106W, strain vam3, active compounds read low) was 0.934, the normalized growth (S. cerevisiae deletion strains, locus YOR136W, strain idh2, active compounds read low) was 0.978 and the normalized growth (S. cerevisiae deletion strains, locus YOR144C, strain elg1, active compounds read low) was 0.974. The normalized growth (S. cerevisiae deletion strains, locus YOR184W, strain ser1, active compounds read low) was 0.857 (active), the normalized growth (S. cerevisiae deletion strains, locus YOR231W, strain MKK1, active compounds read low) was 0.928 and the normalized growth (S. cerevisiae deletion strains, locus YOR265W, strain rbl2, active compounds read low) was 0.986. The normalized growth (S. cerevisiae deletion strains, locus YOR270C, strain vph1, active compounds read low) was 0.797, the normalized growth (S. cerevisiae deletion strains, locus YOR290C, strain snf2, active compounds read low) was 0.906 and the normalized growth (S. cerevisiae deletion strains, locus YOR316C, strain cot1, active compounds read low) was 1. It also gave a normalized growth (S. cerevisiae deletion strains, locus YPL051W, strain arl3, active compounds read low) of 0.953, a normalized growth (S. cerevisiae deletion strains, locus YPL055C, strain LGE1, active compounds read low) of 0.907 and a normalized growth (S. cerevisiae deletion strains, locus YPL078C, strain atp4, active compounds read low) of 0.963. The normalized growth (S. cerevisiae deletion strains, locus YPL106C, strain sse1, active compounds read low) was 1.08, the normalized growth (S. cerevisiae deletion strains, locus YPL240C, strain hsp82, active compounds read low) was 0.999 and the normalized growth (S. cerevisiae deletion strains, locus YPL256C, strain CLN2, active compounds read low) was 0.99. For the same compound, the normalized growth (S. cerevisiae deletion strains, locus YPR119W, strain clb2, active compounds read low) was 1.03, the normalized growth (S. cerevisiae deletion strains, locus YPR141C, strain kar3, active compounds read low) was 1.03 and the normalized growth (S. cerevisiae deletion strains, locus YPR163C, strain tif3, active compounds read low) was 0.963. It also gave a normalized growth (S. cerevisiae deletion strains, locus YPR167C, strain met16, active compounds read low) of 0.985, a normalized growth (S. cerevisiae deletion strains, strain wtn01, active compounds read low) of 0.92 and a normalized growth (S. cerevisiae strains, strain wild type, active compounds read low) of 1.
